This passage reports growth results from PubChem BioAssay (NCI).

Holding throughout (assay): NCI-60 one-dose screen, 48 h (100 = growth as untreated, 0 = no growth, -100 = all killed)
What all share (conditions): 10 µM unless noted

In test [1] the test system is DU-145 prostate.
In test [2] the test system is K-562 leukemia.
The test system of test [3] is MALME-3M melanoma.
Test [4] has as its system MDA-MB-231 breast.
Test [5] deals with RXF 393 renal.
Test [6] deals with SF-268 CNS.
Test [7] concerns SF-295 CNS.
The test system of test [8] is SF-539 CNS.
The subject of test [9] is UACC-257 melanoma.
Test [10] deals with M14 melanoma.
Test [11] concerns HCT-15 colon.
The subject of test [12] is HT29 colon.
In test [13] the test system is SNB-75 CNS.
Test [14] deals with SNB-19 CNS.
Test [15] deals with PC-3 prostate.
In test [16] the test system is SK-MEL-5 melanoma.
For test [17], the system named is UACC-62 melanoma.
Test [18] relates to SK-MEL-28 melanoma.
The subject of test [19] is LOX IMVI melanoma.
In test [20] the test system is U251 CNS.

Each structure is given as a SMILES string. This is part of a sample that, as a whole, favours compounds with a hit. Of some 83,000 tested, about 20% had one in any assay.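 Results are percent growth after 48 hours of single-concentration exposure. 100 means growth as in untreated cells, lower positive values show inhibition; negative values down to -100 show cell death.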 A number with no mark means an inactive call. Activity calls are given as the source filed them. The calls were made as follows: active = growth percent below 10; inactive = the rest.

In the case of `O=C1/C(=C/c2ccccc2F)CN(C(=O)C(Cl)Cl)C/C1=C\c1ccccc1F`, the growth is -63.4% (active) in test [1]; -2.29% (active) in [2]; -47% (active) in test [3]; -49.1% (active) in test [4]; -76.3% (active) in test [5]; -0.301% (active) in [6]. The growth in test [7] is -46.2% (active); in [8], -85.9% (active); in [9] it was -17.5% (active); in test [10] it was -43.7% (active); in test [11] it was -66.5% (active); in test [12], 3.2% (active). For the same compound, the growth in test [13] was -18.4% (active); in test [14], -84.1% (active); in test [15] it was -41.3% (active); in test [16], -77% (active); in [17] it was -59% (active); in test [18] it was -58.9% (active).
Consider `Fc1cccc(-c2ccc3c(c2)C2(CCNCC2)CN3)c1`, for which the growth is 105% in test [1]; 92.6% in test [2]; 109% in test [3]; 91.2% in test [4]; 121% in test [5]; 98.8% in [6]. Moreover, the growth is 95.4% in [7]; 98.8% in [8]; 126% in [9]; 109% in [10]; 94.9% in test [11]; 93.1% in [12]. For the same compound, the growth in [13] is 92%; in test [15], 98.1%; in test [16], 97.4%; in test [17], 87.4%; in [19] it was 92.2%; in test [18] it was 116%.
As for `NC(N)=NS(=O)(=O)c1ccc(NC2=C(I)C(=O)c3ncccc3C2=O)cc1`, the growth was 105% in test [1]; 94.2% in test [2]; 103% in test [3]; 92.7% in test [4]; 108% in [5]; 90.5% in [6]. The growth is 103% in test [7]; 97.4% in test [8]; 97.1% in test [9]; 111% in test [10]; 103% in [11]; 106% in test [12]. Also, the growth in test [13] is 67.9%; in [14], 98.7%; in [15], 92.1%; in [16] it was 97.9%; in test [17], 94.2%; in test [19] it was 95%. In addition, the growth in test [18] is 135%.
Regarding `C=C1C(=O)O[C@H]2[C@H]1CC/C(COC(=O)CSCSCC(=O)OC/C1=C/CC[C@@]3(C)O[C@H]3[C@H]3OC(=O)C(=C)[C@@H]3CC1)=C\CC[C@@]1(C)O[C@@H]21`, the growth in [1] was 28.3%; in [2] it was 3.55% (active); in test [3] it was -4.65% (active); in test [4] it was -27.9% (active); in [5], -86.7% (active); in test [6], 20.7%. Moreover, the growth was 70.3% in [7]; 3.58% (active) in [8]; 34.1% in test [9]; 4.26% (active) in test [10]; 0.182% (active) in test [11]; -3.63% (active) in test [12]. Also, the growth was 60.4% in test [13]; 10.8% in test [20]; 0.538% (active) in test [15]; 66.1% in [16]; 24.2% in test [17]; -48.5% (active) in test [19]. In [18], the growth was -4.58% (active).
In the case of `O=C(CSc1nnc(-c2cc(-c3ccccc3)nc3ccccc23)n1-c1ccccc1)Nc1ccc(C(=O)/C=C/c2ccc(Cl)cc2)cc1`, the growth was 94.6% in test [1]; 65.8% in [2]; 99.5% in test [3]; 78.5% in test [4]; 103% in test [5]; 94.4% in test [6]. Also, the growth was 97.9% in test [7]; 96.7% in test [8]; 103% in test [9]; 92.6% in test [10]; 73.5% in test [11]; 76.2% in test [12]. In addition, the growth was 97.3% in [13]; 93.9% in [20]; 81% in [15]; 91.4% in test [16]; 67.9% in [17]; 94.3% in test [19]. Further, the growth in [18] is 99.8%.
For `Clc1ccc(-c2cc(-c3ccccc3)nc(NCCNc3ccnc4cc(Cl)ccc34)n2)cc1`, the growth in test [1] is 13.1%; in test [2] it was 0.266% (active); in test [3] it was -62.7% (active); in test [4], -69.2% (active); in test [5], 26%; in test [6], 3.04% (active). Moreover, the growth in [7] was 73.2%; in test [8], 74.5%; in test [9], 13.3%; in test [10], -69.7% (active); in test [11] it was -72.7% (active); in test [12] it was -16.2% (active). The growth was 44.7% in test [14]; -85.9% (active) in test [20]; 16.3% in [15]; 30.7% in test [16]; 69% in test [17]; -76.7% (active) in test [19]. For the same compound, the growth in [18] is -62.1% (active).
In the case of `CN(Cc1cnc2nc(N)nc(N)c2n1)c1ccc(C(=O)NC(CCC(=O)O)C(=O)O)cc1Br` (stereo not given), the growth in test [1] is 25.2%; in test [2], 31.1%; in test [3], 98.1%; in [4], 60.2%; in [5], 58.6%; in test [6], 34.4%. Also, the growth in [7] was 27%; in test [8], 6.95% (active); in test [9], 59.4%; in test [10], 30.9%; in [11], 34.9%; in [12], 21.2%. The growth is 45.4% in test [14]; 43% in test [20]; 56.9% in test [15]; 13.8% in test [16]; 30.9% in test [17]; 17.7% in [19]. Besides, the growth in [18] is 50%.
For the compound `CCOC(=O)/C=C1\S/C(=N\Nc2cc(=O)[nH]c3ccccc23)N(c2ccccc2)C1=O`, the growth in [1] was 109%; in [2], 98.2%; in test [3], 101%; in [4], 97.8%; in test [5] it was 103%; in test [6], 104%. Besides, the growth in test [7] is 103%; in [8], 96.9%; in [9], 107%; in test [10], 101%; in test [11] it was 98.7%; in test [12], 113%. Moreover, the growth was 100% in test [14]; 94.2% in test [20]; 95.4% in test [15]; 104% in test [16]; 97% in test [17]; 97.2% in [19]. Moreover, in test [18], the growth is 110%.
